# Reference: PubChem BioAssay (NCATS)
# Where “and” joins values, the source holds several entries; their conditions need not be identical. Identical values can stand only once. Inconclusive results are not listed. Entries that show only a call come without a potency. Calls of active or inactive are those of the source. Unless noted, calls come from the whole dose curve; as a rule, active = well fitted curve in the direction sought with a large enough effect; inconclusive = small, poorly fitted or top-dose-only effect, or another doubt; inactive = no such curve, though single readings can be large; an effect the other way counts as inactive or inconclusive.
# Experiments:
# [1] = qHTS assay for measurement of the activity of small molecule inhibitors on Zika virus induced Caspase-3 activity in human iPSC derived neural progenitor cells (hNPCs) (AID 1224857); note: nearly all actives have a fitted effect of over 65% in size; note: potency is the fitted concentration of half-maximal effect
# Procedure, shortened: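 In medium with heparin 2 ug/ml and cyclopamine 2 uM, hNPCs (350 cells/well) received compound for one hour and then Zika virus at 2 FFU/cell; caspase activity was measured by Caspase-Glo 3/7 luminescence 6 h post-infection.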
# [2] = qHTS assay to identify small molecule inhibitors of chordoma cells - UCH-1 (AID 1259355); note: nearly all actives have a fitted effect of over 55% in size
# Procedure, shortened: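 800 cells/well, overnight attach; compounds pinned at 15 concs, then auranofin/camptothecin/doxorubicin/rubitecan/topotecan combo added; 48hr 37 C, 5% CO2; CellTiter-Glo, 30min RT, luminescence.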
# [3] = qHTS assay to identify small molecule inhibitors of chordoma cells - UCH-2 (AID 1259356)
# [4] = P-glycoprotein substrates identified in KB-8-5-11 adenocarcinoma cell line, qHTS therapeutic library screen (AID 1346987); note: nearly all actives have a fitted effect of over 65% in size; note: potency is the fitted concentration of half-maximal effect
# Procedure, shortened: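 Human cervical adenocarcinoma KB-8-5-11 cells, selected in colchicine to over-express P-gp and assayed without it, were exposed for 72 h to titrated compounds. An ATP-based luminescent viability signal gave AC50.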
# [5] = qHTS assay for cell viability of HEK293 cells (AID 743288); conditions: ATP luminescence (CellTiter-Glo), 18 h; max response: stronger effect = lower value; note: nearly all actives have a fitted effect of over 50% in size
# Procedure, shortened: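 Quantitative high-throughput screen: compounds were pinned onto parental HEK293 cells (2,000 per well) after a minimum 5 h settling at 37 C, incubated 18 h at 37 C, and intracellular ATP measured by luciferase luminescence.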
# [6] = qHTS assay for cell viability of the p53RE-bla HCT-116 cell line (AID 743292); note: nearly all actives have a fitted effect of over 55% in size
# Procedure, shortened: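 CellSensor p53RE-bla HCT-116 cells, 4,000/well, preincubated 5 h at 37 C, then exposed to compounds in DMSO for 16 h at 37 C. Viability read as CellTiter-Glo luminescence (intracellular ATP) after 30 min at room temperature.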
# [7] = qHTS assay for measurement of the activity of small molecule inhibitors on Zika virus induced Caspase-3 activity in human astrocytoma cells (AID 1224859)
# Procedure, shortened: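 A cell-based luminescent caspase-3/7 assay used SNB-19 cells infected with ZIKV (2 FFU/cell) for 6 h following 1 h compound pretreatment.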
# [8] = qHTS profiling of the MIPE4 collection as inhibitors of Plasmodium falciparum (3D7) proliferation (AID 743344; call rule not given here); conditions: P. falciparum 3D7 in erythrocytes, SYBR Green DNA fluorescence, 72 h; at 28.5 µM (top of the series)
# Procedure, shortened: (§1)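 Parasite DNA was quantified by SYBR Green I fluorescence (ex 485, em 535 nm) after overnight lysis in saponin/Triton buffer at room temperature. Cultures at 0.3% parasitemia and 2.5% hematocrit were first exposed to compound for 72 h at 37 C; signals were normalised to artemisinin (0.29 uM) and vehicle wells.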
# [9] = qHTS profiling of the MIPE4 collection as inhibitors of Plasmodium falciparum (DD2) proliferation (AID 743345; call rule not given here); conditions: P. falciparum Dd2 in erythrocytes, SYBR Green DNA, 72 h; at 28.5 µM (top of the series)
# Procedure, shortened: as §1
# [10] = qHTS profiling of the MIPE4 collection as inhibitors of Plasmodium falciparum (DD2) proliferation (Rep 2) (AID 743346; call rule not given here); conditions: P. falciparum Dd2 in erythrocytes, SYBR Green DNA, 72 h; at 28.5 µM (top of the series)
# Procedure, shortened: as §1
# [11] = qHTS profiling of the MIPE4 collection as inhibitors of Plasmodium falciparum (HB3) proliferation (AID 743347; call rule not given here); conditions: P. falciparum HB3 in erythrocytes, SYBR Green DNA, 72 h; at 28.5 µM (top of the series)
# Procedure, shortened: as §1
# [12] = P-glycoprotein substrates identified in KB-3-1 adenocarcinoma cell line, qHTS therapeutic library screen (AID 1346986); note: nearly all actives have a fitted effect of over 60% in size
# Procedure, shortened: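 Dose-response cytotoxicity, KB-3-1 vs P-gp-high KB-8-5-11, no colchicine in assay medium. Read: CellTiter-Glo at 72 h.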
# [13] = qHTS profiling for inhibitors of Plasmodium falciparum (3D7) proliferation (AID 743322; call rule not given here;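 note: infected erythrocytes exposed to compound for 72 h before lysis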); conditions: P. falciparum 3D7 proliferation; at 28.7 µM (top of the series) unless noted
# Procedure, shortened: as §1
# [14] = qHTS profiling for inhibitors of Plasmodium falciparum (DD2) proliferation (AID 743323; call rule not given here); conditions: lower = more inhibition; at 28.7 µM (top of the series) unless noted
# Procedure, shortened: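 SYBR Green fluorescence (ex 485, em 535 nm) of lysed cultures gives parasite DNA content; wells normalized to artemisinin (0.29 uM) and DMSO controls. Infected red cells: 0.3% parasitemia, 2.5% hematocrit, 72 h, 37 C.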
# [15] = Identifying Small Molecule Inhibitors of Pancreatic Cancer Stem Cells (SN12C, Adherent) (AID 1259358);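 note: cell survival measured after 48 h of compound exposure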
# Procedure, shortened: (§2)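 Adherent (2D) versus sphere (3D) formats; spheres generated 14 d in SCM beforehand. Compound transferred by pin tool after 4 h, 48 h incubation, CellTiter-Glo endpoint.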
# [16] = Identifying Small Molecule Inhibitors of Pancreatic Cancer Stem Cells (SN12C, Spheroid) (AID 1259360)
# Procedure, shortened: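 Endpoint: ATP-based luminescence, 48 h drug exposure. Bortezomib at 9.2 uM final as full-kill control; DMSO vehicle as negative control; activity normalized between vehicle and cell-free wells.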
# [17] = Identifying Small Molecule Inhibitors of Pancreatic Cancer Stem Cells (A278, Adherent) (AID 1259361);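 note: viability read after 48 h compound exposure; nearly all actives have a fitted effect of over 35% in size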
# Procedure, shortened: as §2
smiles,measurement,setting,value
CC(C(=O)O)c1ccc(C(=O)c2cccs2)cc1 (configuration not stated),Potency,[1],22.4 µM (active)
same,Potency,[2],inactive
same,Potency,[3],inactive
same,Potency,[4],inactive
CCCCCCCCCCCCCCCCCC(=O)O,max response,[5],-8.42% (inactive) and -6.66% (inactive) and -3.76% (inactive)
same,Potency,[6],inactive
same,Potency,[1],inactive
same,Potency,[2],inactive
same,Potency,[3],inactive
same,Potency,[4],inactive
Clc1ccccc1-c1nc(-c2ccncc2)no1,Potency,[1],inactive
same,Potency,[2],inactive
same,Potency,[3],inactive
CN1CCc2cc(O)c(O)cc2C(c2ccccc2)C1 (configuration not stated),Potency,[7],inactive
CN1C2CCC1CC(OC(=O)C(O)c1ccccc1)C2 (configuration not stated),Potency,[7],inactive
CN1[C@@H](CC(=O)c2ccccc2)CCC[C@H]1C[C@H](O)c1ccccc1,Potency,[1],inactive
same,Potency,[3],inactive
O=C(Nc1cccc(C(=O)Nc2ccc(S(=O)(=O)O)c3cc(S(=O)(=O)O)cc(S(=O)(=O)O)c23)c1)Nc1cccc(C(=O)Nc2ccc(S(=O)(=O)O)c3cc(S(=O)(=O)O)cc(S(=O)(=O)O)c23)c1,"parasite growth, % of DMSO control",[8],84.7%
same,"parasite growth remaining, % of DMSO control (lower = more inhibition)",[9],91.3%
same,"parasite growth, % of control (lower = inhibition)",[10],111%
same,"growth, % of control",[11],83.4%
same,Potency,[1],inactive
CC(=O)/C=C1\C(=O)N(C)c2ccccc21,Potency,[7],inactive
Cc1ccc(O)c(-n2nc3ccccc3n2)c1,Potency,[1],inactive
same,Potency,[2],inactive
same,Potency,[3],inactive
same,Potency,[4],inactive
O=C(O)Cc1cccc(-c2cc(CCCCCCc3ccc(O[C@H]4O[C@H](CO)[C@@H](O)[C@H](O)[C@@H]4O)c(-c4cccc(CC(=O)O)c4)c3)ccc2O[C@H]2O[C@H](CO)[C@@H](O)[C@H](O)[C@@H]2O)c1,"activity change, negative = inhibition",[1],14.4% [at 0.568 µM] (inactive)
same,outcome,[12],inactive [at 0.354 µM]
same,"activity change, negative = cytotoxicity",[4],3.65% [at 0.354 µM] (inactive)
CCCCC#Cc1nc(NC)c2ncn([C@@H]3O[C@H](CO)[C@@H](O)[C@H]3O)c2n1,Potency,[7],inactive
C#CC1(O)CC[C@H]2[C@@H]3CCC4=CCCC[C@@H]4[C@H]3CC[C@@]21C (some centres not stated),Potency,[1],inactive
same,Potency,[2],inactive
same,Potency,[3],inactive
same,Potency,[4],inactive
CCCCN(CC)c1nc(C)nc2c1c(C)cn2-c1c(C)cc(C)cc1C,Potency,[1],inactive
same,Potency,[4],inactive
CN1CCc2cccc3c2C1Cc1ccc(O)c(O)c1-3 (configuration not stated),Potency,[7],inactive
O=C(Nc1ccc2[nH]ncc2c1)C1CCC1,Potency,[1],inactive
same,Potency,[4],inactive
N=C(N)N,Potency,[1],inactive
same,Potency,[4],inactive
O=[N+]([O-])c1ccc(CSc2ncnc3c2ncn3[C@@H]2O[C@H](CO)[C@@H](O)[C@H]2O)cc1,Potency,[7],inactive
O=Cc1ccc(O)c(O)c1O,Potency,[7],inactive
O=C(Nc1ccc2c(c1)CCN(Cc1ncn[nH]1)C2)c1ccccc1-c1ccc(C(F)(F)F)cc1,Potency,[1],inactive
same,Potency,[4],inactive
CCN(CC)CCCCNc1ncc2cc(-c3c(Cl)cccc3Cl)c(NC(=O)NC(C)(C)C)nc2n1,Potency,[1],inactive
same,Potency,[4],16.4 µM (active)
CCCCC/C=C\CC(O)/C=C/c1cccc(CC(O)CCCCO)n1 (configuration not stated),Potency,[7],inactive
CO/N=C(\C(=O)N[C@@H]1C(=O)N2C(C(=O)O)=C(COC(C)=O)CS[C@H]12)c1csc(N)n1 (stereo in doubt),Potency,[1],inactive
same,Potency,[2],inactive
same,Potency,[3],inactive
same,Potency,[4],inactive
CN1CC(=O)N/C1=N/C(=O)Nc1cccc(Cl)c1,remaining parasite growth % (stronger effect = lower value),[13],102%
same,"activity, percent of control",[14],106%
same,Potency,[1],11.2 µM (active)
same,Potency,[2],inactive
same,Potency,[3],inactive
same,Potency,[15],inactive
same,outcome,[16],inactive
same,outcome,[17],inactive
same,Potency,[4],inactive
COC(=O)C1=C(C)NC(C)=C(C(=O)OCC(C)C)C1c1ccccc1[N+](=O)[O-] (configuration not stated),"parasite growth, % of DMSO control",[8],5.69%
same,"parasite growth remaining, % of DMSO control (lower = more inhibition)",[9],15%
same,"parasite growth, % of control (lower = inhibition)",[10],8.98%
same,"growth, % of control",[11],9.44%
same,Potency,[7],inactive
same,Potency,[2],inactive
same,Potency,[3],inactive
Cc1c(C(=O)O)c(O)cc2c1C(=O)c1c(O)c([C@@H]3O[C@H](CO)[C@@H](O)[C@H](O)[C@H]3O)c(O)c(O)c1C2=O,Potency,[7],inactive
same,Potency,[3],inactive
CCC1C(=O)OCC1Cc1cncn1C (configuration not stated),Potency,[7],inactive
same,Potency,[2],inactive
same,Potency,[3],inactive
same,Potency,[4],inactive
Nc1ccc(C(=O)O)c(O)c1,Potency,[7],inactive
same,Potency,[2],inactive
same,Potency,[3],inactive
same,Potency,[4],inactive
CCCC1(C)C(C#N)(C#N)C1(C#N)C#N,Potency,[7],inactive
C[N+](C)(C)CCOP(=O)(O)OP(=O)([O-])OC[C@H]1O[C@@H](n2ccc(N)nc2=O)[C@H](O)[C@@H]1O,Potency,[7],inactive
same,Potency,[2],inactive
same,Potency,[3],inactive
same,Potency,[4],inactive
O=C(CCN1CCN(CCO)CC1)N1c2ccccc2Sc2ccc(C(F)(F)F)cc21,Potency,[7],inactive
same,Potency,[2],inactive
same,Potency,[3],inactive
CCCOC(=O)c1ccc(O)cc1,max response,[5],-5.57% (inactive) and 0.165% (inactive) and 2.13% (inactive)
same,Potency,[6],inactive
same,Potency,[7],inactive
same,Potency,[2],inactive
same,Potency,[3],inactive
same,Potency,[4],inactive
CCOC(=O)c1ccccc1O,Potency,[7],inactive
same,Potency,[2],inactive
same,Potency,[3],inactive
same,Potency,[4],inactive
C=CC(N)CCC(=O)O (configuration not stated),Potency,[7],inactive
same,Potency,[2],inactive
same,Potency,[3],inactive
same,Potency,[4],inactive
CCCCCCOc1ccccc1C(N)=O,Potency,[7],inactive
same,Potency,[2],inactive
same,Potency,[3],inactive
same,Potency,[4],18.4 µM (active)
Cn1cc(C2=C(c3ccc(Cl)cc3Cl)C(=O)NC2=O)c2ccccc21,Potency,[7],inactive
Cc1ccccc1CNc1ncnc2c1ncn2C1OC(CO)C(O)C1O (configuration not stated),Potency,[7],inactive
same,Potency,[2],inactive
COc1cc2c3cc1Oc1cc(ccc1O)C[C@@H]1c4c(cc(OC)c(O)c4Oc4ccc(cc4)C[C@@H]3N(C)CC2)CC[N+]1(C)C,Potency,[7],inactive
same,Potency,[2],inactive
same,Potency,[3],inactive
same,Potency,[4],inactive
